Measurements as given in PubChem BioAssay (NCI).
Compounds without any hit were thinned out: in the full panel of roughly 83,000, 20% have a hit.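 For each line, cells grew in 96-well plates with the test compound present at a single concentration for 48 hours.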 The source made the active and inactive calls. How the source made its calls: active means growth percent below 10; inactive means the rest.

Assays:
Test in all cases: NCI-60 one-dose screen, 48 h (100 = growth as untreated, 0 = no growth, -100 = all killed)
Settings in all cases: 10 µM unless noted
SR leukemia = tested on: SR leukemia
RPMI-8226 leukemia = tested on: RPMI-8226 leukemia
OVCAR-8 ovarian = tested on: OVCAR-8 ovarian
OVCAR-5 ovarian = tested on: OVCAR-5 ovarian
OVCAR-4 ovarian = tested on: OVCAR-4 ovarian
SK-OV-3 ovarian = tested on: SK-OV-3 ovarian
IGROV1 ovarian = tested on: IGROV1 ovarian
OVCAR-3 ovarian = tested on: OVCAR-3 ovarian
HS 578T breast = tested on: HS 578T breast
NCI/ADR-RES ovarian = tested on: NCI/ADR-RES ovarian
T-47D breast = tested on: T-47D breast
BT-549 breast = tested on: BT-549 breast
MDA-MB-435 melanoma = tested on: MDA-MB-435 melanoma
SW-620 colon = tested on: SW-620 colon
MCF7 breast = tested on: MCF7 breast
HCT-116 colon = tested on: HCT-116 colon
HCC-2998 colon = tested on: HCC-2998 colon
KM12 colon = tested on: KM12 colon

Measured: growth

CC1CCC(C(C)C)C(NN)C1 (stereo unspecified)
inactive: SR leukemia 103% | RPMI-8226 leukemia 104% | OVCAR-8 ovarian 92.8% | OVCAR-5 ovarian 107% | OVCAR-4 ovarian 111% | SK-OV-3 ovarian 91.8% | IGROV1 ovarian 109% | OVCAR-3 ovarian 113% | HS 578T breast 102% | NCI/ADR-RES ovarian 106% | T-47D breast 80.2% | BT-549 breast 105% | MDA-MB-435 melanoma 110% | SW-620 colon 104% | MCF7 breast 100% | HCT-116 colon 106% | HCC-2998 colon 97.9% | KM12 colon 105%

CCN(CC)CCNC(=O)c1c(C)[nH]c(/C=C2\C(=O)Nc3cc(NC(=O)NC(=O)c4ccc(OC)cc4F)ccc32)c1C
inactive: SR leukemia 10.6% | RPMI-8226 leukemia 75.7% | OVCAR-8 ovarian 34% | OVCAR-5 ovarian 120% | OVCAR-4 ovarian 111% | SK-OV-3 ovarian 129% | IGROV1 ovarian 98.5% | OVCAR-3 ovarian 111% | HS 578T breast 84.4% | NCI/ADR-RES ovarian 88.3% | T-47D breast 104% | BT-549 breast 104% | MDA-MB-435 melanoma 110% | SW-620 colon 94.9% | MCF7 breast 58.3% | HCT-116 colon 64.7% | HCC-2998 colon 100% | KM12 colon 51.5%

CCCCCCCCCCCCCCCCNc1ccccc1
inactive: SR leukemia 75.1% | RPMI-8226 leukemia 52.5% | OVCAR-8 ovarian 91.8% | OVCAR-5 ovarian 115% | OVCAR-4 ovarian 105% | SK-OV-3 ovarian 103% | IGROV1 ovarian 91.6% | OVCAR-3 ovarian 104% | HS 578T breast 108% | NCI/ADR-RES ovarian 104% | T-47D breast 88.6% | BT-549 breast 71.7% | MDA-MB-435 melanoma 111% | SW-620 colon 108% | MCF7 breast 90.1% | HCT-116 colon 101% | HCC-2998 colon 105% | KM12 colon 88.7%

CCCCCC/C=N/Nc1ccc([N+](=O)[O-])cn1
inactive: SR leukemia 89.4% | RPMI-8226 leukemia 105% | OVCAR-8 ovarian 110% | OVCAR-5 ovarian 100% | OVCAR-4 ovarian 118% | SK-OV-3 ovarian 81.1% | IGROV1 ovarian 105% | OVCAR-3 ovarian 103% | HS 578T breast 108% | NCI/ADR-RES ovarian 102% | T-47D breast 88.4% | BT-549 breast 96.2% | MDA-MB-435 melanoma 101% | SW-620 colon 102% | MCF7 breast 90.7% | HCT-116 colon 84.7% | HCC-2998 colon 85.9% | KM12 colon 99.5%

CCCCCCCCCCCCCCCC(=O)NS(=O)(=O)OC[C@H]1O[C@@H](n2cnc3c(N)ncnc32)[C@H](O)[C@@H]1O
inactive: RPMI-8226 leukemia 22.8%
active: SR leukemia 0.423% | OVCAR-8 ovarian -10.9% | OVCAR-5 ovarian -45.3% | OVCAR-4 ovarian -48.4% | SK-OV-3 ovarian -18.5% | IGROV1 ovarian -52.2% | OVCAR-3 ovarian -75.1% | HS 578T breast -14.6% | NCI/ADR-RES ovarian -20.5% | T-47D breast -16.9% | BT-549 breast -65.2% | MDA-MB-435 melanoma -74.5% | SW-620 colon -39.2% | MCF7 breast 5.8% | HCT-116 colon -25.8% | HCC-2998 colon -85.9% | KM12 colon -39.2%

O=C(Cn1c2ccccc2c2ccncc21)N/N=C/c1c[nH]c2ccccc12
active: RPMI-8226 leukemia -27.7% | OVCAR-4 ovarian -60% | HCT-116 colon 4.33%
inactive: SR leukemia 40.6% | OVCAR-8 ovarian 40.9% | OVCAR-5 ovarian 107% | SK-OV-3 ovarian 107% | IGROV1 ovarian 89.2% | OVCAR-3 ovarian 18.3% | HS 578T breast 53.2% | NCI/ADR-RES ovarian 94.6% | T-47D breast 90.2% | BT-549 breast 94.4% | MDA-MB-435 melanoma 33.8% | SW-620 colon 34.3% | MCF7 breast 37.8% | HCC-2998 colon 87.5% | KM12 colon 60.5%

COc1cc(Cn2cc3c(c2)-c2onc(CO)c2CC3)cc(OC)c1OC
inactive: SR leukemia 71.8% | RPMI-8226 leukemia 79.1% | OVCAR-8 ovarian 98.7% | OVCAR-5 ovarian 103% | OVCAR-4 ovarian 98% | SK-OV-3 ovarian 112% | IGROV1 ovarian 96.6% | OVCAR-3 ovarian 99.4% | HS 578T breast 80.3% | NCI/ADR-RES ovarian 93.8% | T-47D breast 93.2% | BT-549 breast 98.6% | MDA-MB-435 melanoma 72% | SW-620 colon 87% | MCF7 breast 86.8% | HCT-116 colon 84% | HCC-2998 colon 101% | KM12 colon 90.9%

O=C1COc2ccccc2C(=O)N1CCCCN1CCCCC1
inactive: SR leukemia 90.1% | RPMI-8226 leukemia 70.9% | OVCAR-8 ovarian 94.2% | OVCAR-5 ovarian 95.9% | OVCAR-4 ovarian 95% | SK-OV-3 ovarian 80.4% | IGROV1 ovarian 92% | OVCAR-3 ovarian 110% | HS 578T breast 102% | NCI/ADR-RES ovarian 98.8% | T-47D breast 51.3% | BT-549 breast 78.7% | MDA-MB-435 melanoma 104% | SW-620 colon 84.6% | MCF7 breast 79.6% | HCT-116 colon 57.8% | HCC-2998 colon 109% | KM12 colon 90.2%

CCOc1cccc(Nc2nc(N)nc3[nH]c4ccc(O)cc4c23)c1
inactive: SR leukemia 65.7% | RPMI-8226 leukemia 42.4% | OVCAR-8 ovarian 77.6% | OVCAR-5 ovarian 63.1% | OVCAR-4 ovarian 66.3% | SK-OV-3 ovarian 55.9% | IGROV1 ovarian 16.7% | OVCAR-3 ovarian 58.5% | HS 578T breast 58.5% | NCI/ADR-RES ovarian 80.4% | T-47D breast 18.8% | BT-549 breast 68.8% | MDA-MB-435 melanoma 84.2% | SW-620 colon 76.1% | MCF7 breast 43.1% | HCT-116 colon 72.9% | HCC-2998 colon 89.8% | KM12 colon 87.6%

O=C(Nc1ccc(Cl)c(Cl)c1)Nc1ccc(Cl)c([N+](=O)[O-])c1
inactive: OVCAR-8 ovarian 10.9% | OVCAR-5 ovarian 11.9% | OVCAR-4 ovarian 27.1% | IGROV1 ovarian 15.8%
active: SR leukemia -25.2% | RPMI-8226 leukemia -36.2% | SK-OV-3 ovarian -11.7% | OVCAR-3 ovarian 6.38% | HS 578T breast 7.04% | NCI/ADR-RES ovarian -7.67% | T-47D breast -2.12% | BT-549 breast -9.25% | MDA-MB-435 melanoma 7.8% | SW-620 colon 9.66% | MCF7 breast 0.367% | HCT-116 colon 1.83% | HCC-2998 colon 2.28% | KM12 colon 2.33%

CCOc1ccc(NC2=C(Cl)C(=O)c3ccccc3C2=O)cc1
inactive: RPMI-8226 leukemia 41.7% | OVCAR-8 ovarian 62.7% | OVCAR-5 ovarian 110% | OVCAR-4 ovarian 91.9% | SK-OV-3 ovarian 92.1% | OVCAR-3 ovarian 43.5% | HS 578T breast 95.4% | NCI/ADR-RES ovarian 98.5% | T-47D breast 66.7% | BT-549 breast 77.6% | MDA-MB-435 melanoma 67.1% | MCF7 breast 46.1% | HCT-116 colon 80.6% | HCC-2998 colon 57.7% | KM12 colon 72.9%
active: SR leukemia -6.21% | IGROV1 ovarian 0.21% | SW-620 colon -51.3%

C#C[C@H](O)/C=C/CCCCCCC#C[C@H](O)CC[C@@H](O)C#CCCCCCC/C=C/[C@@H](O)C#C
active: SR leukemia -22.8% | IGROV1 ovarian -37.6%
inactive: RPMI-8226 leukemia 21.3% | OVCAR-8 ovarian 89.1% | OVCAR-5 ovarian 111% | OVCAR-4 ovarian 101% | SK-OV-3 ovarian 105% | OVCAR-3 ovarian 96% | HS 578T breast 95.9% | NCI/ADR-RES ovarian 54.5% | T-47D breast 76% | BT-549 breast 93.9% | MDA-MB-435 melanoma 92.5% | SW-620 colon 71.9% | MCF7 breast 68.5% | HCT-116 colon 57.3% | HCC-2998 colon 95.2% | KM12 colon 93.2%

COc1cc(/C=C2/Oc3cc4occc4c(OC)c3C2=O)ccc1OCC(=O)Nc1ccncc1
inactive: SR leukemia 102% | RPMI-8226 leukemia 91.4% | OVCAR-8 ovarian 104% | OVCAR-5 ovarian 113% | OVCAR-4 ovarian 111% | SK-OV-3 ovarian 93.1% | IGROV1 ovarian 96.3% | OVCAR-3 ovarian 99.8% | HS 578T breast 95.1% | NCI/ADR-RES ovarian 107% | T-47D breast 108% | BT-549 breast 93.9% | MDA-MB-435 melanoma 112% | SW-620 colon 103% | MCF7 breast 94.3% | HCT-116 colon 95.3% | HCC-2998 colon 110% | KM12 colon 97.1%

COc1ccc(-c2nn(-c3cccc(Cl)c3)cc2-c2cc(-c3ccc(Br)cc3)[nH]c(=O)c2C#N)cc1
inactive: SR leukemia 35.6% | RPMI-8226 leukemia 75% | OVCAR-8 ovarian 77.9% | OVCAR-5 ovarian 105% | SK-OV-3 ovarian 89.1% | IGROV1 ovarian 92.9% | OVCAR-3 ovarian 68% | HS 578T breast 33% | NCI/ADR-RES ovarian 65% | T-47D breast 70.8% | BT-549 breast 66.3% | MDA-MB-435 melanoma 94.4% | SW-620 colon 73.5% | MCF7 breast 65% | HCT-116 colon 79.7% | HCC-2998 colon 98.4% | KM12 colon 91.8%
active: OVCAR-4 ovarian -34%

c1ccc2c(c1)Oc1cccnc1-n1nccc1-2
inactive: SR leukemia 94.2% | RPMI-8226 leukemia 96.9% | OVCAR-8 ovarian 99.6% | OVCAR-5 ovarian 107% | OVCAR-4 ovarian 110% | SK-OV-3 ovarian 104% | IGROV1 ovarian 104% | OVCAR-3 ovarian 108% | HS 578T breast 90.1% | NCI/ADR-RES ovarian 100% | T-47D breast 105% | BT-549 breast 101% | MDA-MB-435 melanoma 107% | SW-620 colon 102% | MCF7 breast 98.6% | HCT-116 colon 104% | HCC-2998 colon 110% | KM12 colon 100%

CN1C(=O)C2(SCC(C(=O)NCC(=O)OC(C)(C)C)N2C(=O)C2CCCCC2)c2ccccc21 (stereo unspecified)
inactive: SR leukemia 110% | RPMI-8226 leukemia 90.5% | OVCAR-8 ovarian 96% | OVCAR-5 ovarian 104% | OVCAR-4 ovarian 100% | SK-OV-3 ovarian 99.8% | IGROV1 ovarian 101% | OVCAR-3 ovarian 107% | HS 578T breast 97.5% | NCI/ADR-RES ovarian 97.7% | T-47D breast 82.9% | BT-549 breast 109% | MDA-MB-435 melanoma 104% | SW-620 colon 98.7% | MCF7 breast 97.9% | HCT-116 colon 96.3% | HCC-2998 colon 106% | KM12 colon 101%

CCOC(=O)c1noc2c1CCc1cn(Cc3cc(OC)cc(OC)c3)cc1-2
inactive: SR leukemia 91.1% | RPMI-8226 leukemia 99.9% | OVCAR-8 ovarian 107% | OVCAR-5 ovarian 108% | OVCAR-4 ovarian 113% | SK-OV-3 ovarian 101% | IGROV1 ovarian 110% | OVCAR-3 ovarian 103% | HS 578T breast 99.7% | NCI/ADR-RES ovarian 97.9% | T-47D breast 94.7% | BT-549 breast 91.5% | MDA-MB-435 melanoma 103% | SW-620 colon 103% | MCF7 breast 94.9% | HCT-116 colon 92.3% | HCC-2998 colon 88.9% | KM12 colon 100%
